Assay outcomes from PubChem BioAssay.
Sampled rows, rich in hits. Any-hit rate of the full collection: about 0.8%.
C1s block: human complement C1s inhibition; P09871; purified C1s, fluorogenic AMC substrate, pooled mixtures; mean inhibition % of two 10-compound mixtures (stronger effect = higher value), % at 5 µM (by protocol); 62,000 tested, 0.16% active; AID 538;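 active = inhibition above 20% in each of the two 10-compound mixture wells holding the compound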;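 also: 0% = enzyme wells lacking compound mixture and 100% = no-enzyme blank wells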
Candida biofilm: kills Candida albicans biofilms; C. albicans biofilm + clotrimazole, Alamar Blue; inhibition, % at 6 µM; 85,000 tested, 0.14% active;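 active = inhibition above 20%; inactive = inhibition below 20%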;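 also: preformed 24 hr biofilms exposed to compound for 48 hr; 0% = biofilm without compound and 100% = blank killed by clotrimazole plus chlorhexidine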
FXIIa inh mix: blocks human factor XIIa in pooled compound mixtures; P00748; purified FXIIa, fluorogenic substrate; inhibition, % at 5 µM; 62,000 tested, 0.2% active; AID 684;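 also: 0% = enzyme without compound and 100% = no enzyme blank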
CatG inh: cathepsin G (human) inhibition. P08311. purified enzyme, AMC-tetrapeptide fluorescence, pooled mixtures. inhibition, % at 5 µM (by protocol). 62,000 tested, 0.2% active. AID 581;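 active = inhibition above 20% in each of the two mixture wells holding the compound; inactive = inhibition of 20% or less in either well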;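 also: 0% = enzyme control without mixture and 100% = blank lacking enzyme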
BAP1 block: inhibitors of human BAP1 deubiquitinase. activity remaining (% of control), % at 20 µM. Q92560. 72,000 tested, 0.48% active. recombinant BAP1, Ub-AMC hydrolysis fluorescence kinetic; stronger effect = lower value. AID 436;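 active = activity remaining at or below 50% of control, provided the compound also passes the data quality filters; inactive = the rest, including low values that fail the filters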;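 also: 100% = DMSO wells rate and 0% = substrate alone blank rate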
FXIa mix inh: inhibitors of human coagulation factor XIa, pooled mixtures; P03951; inhibition, % at 5 µM; purified FXIa, fluorogenic substrate; 62,000 tested, 0.19% active;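 also: each value is inhibition by a whole ten-compound pool holding the compound; 0% = enzyme with no mixture and 100% = wells lacking enzyme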
Target sequence (P03951 19-387 limits assumed): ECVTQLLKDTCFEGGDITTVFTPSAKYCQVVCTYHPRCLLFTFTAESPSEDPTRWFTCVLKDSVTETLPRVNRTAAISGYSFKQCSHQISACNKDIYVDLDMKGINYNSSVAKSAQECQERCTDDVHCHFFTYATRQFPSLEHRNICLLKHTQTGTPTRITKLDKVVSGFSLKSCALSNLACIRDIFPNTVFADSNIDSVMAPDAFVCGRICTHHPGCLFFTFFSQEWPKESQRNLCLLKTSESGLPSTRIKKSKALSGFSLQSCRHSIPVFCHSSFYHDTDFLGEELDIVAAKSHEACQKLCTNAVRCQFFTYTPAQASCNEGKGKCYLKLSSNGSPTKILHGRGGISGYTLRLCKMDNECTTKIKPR
Target sequence (P03951 388-625 limits assumed): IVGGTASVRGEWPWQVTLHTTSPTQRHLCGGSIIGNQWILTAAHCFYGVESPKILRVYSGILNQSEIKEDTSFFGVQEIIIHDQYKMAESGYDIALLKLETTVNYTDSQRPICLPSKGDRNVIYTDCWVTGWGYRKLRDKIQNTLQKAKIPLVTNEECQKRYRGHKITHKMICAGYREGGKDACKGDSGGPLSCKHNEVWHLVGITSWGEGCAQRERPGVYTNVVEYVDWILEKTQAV
BAP1 inh confirm: BAP1 (human) enzyme inhibition, confirmed | % of control activity, % at 20 µM | shares compounds with BAP1 block | 310 tested, 8% active | purified BAP1, Ub-ethyl ester hydrolysis, HPLC; stronger effect = lower value | AID 753;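 active = percent of control activity at or below 60%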
Active calls of the source: *; nt = not tested or not shown. Rule as the data show it, unless noted: active = inhibition above about 20% (passing the limit was not always enough); inactive = the rest.

SMILES	C1s block	Candida biofilm	FXIIa inh mix	CatG inh	BAP1 block	FXIa mix inh	BAP1 inh confirm
COCCOC(=O)c1c(N)n(Cc2ccco2)c2nc3ccccc3nc12	nt	5.6	nt	nt	nt	nt	145.4
CCCCn1c(=O)c(C(=O)NCc2ccncc2)c(O)c2ccccc21	-21.6	-2.1	3.1	4.3	48.2*	-5.9	140.5
CN(C)C1=NP(N(C)C)(N(C)C)=NC(c2ccccc2)=N1	-15.1	4.9	9.4	3.6	91.3	-5.4	nt
CC1(C)C(c2ccccc2)=NC(c2cccnc2)N1O (configuration not stated)	62.0*	6.4	5.0	7.5	98.0	8.6	nt
CNc1ccc2oc(C[C@H]3O[C@@]4(CC[C@H]3C)O[C@H]([C@H](C)C(=O)c3ccc[nH]3)[C@H](C)C[C@H]4C)nc2c1C(=O)O	nt	nt	nt	nt	43.8*	nt	nt
C=CCN1C(=O)NC(=O)/C(=C/c2ccc(OC)c(CSc3ccccn3)c2)C1=O	nt	10.8	nt	nt	nt	nt	nt
COc1ccc(-n2c(=O)[nH]c3ccccc3c2=O)cc1	nt	1.6	nt	nt	nt	nt	nt
CCCCn1c(O)c(C(C)=NC(Cc2c[nH]c3ccccc23)C(=O)OC)c(=O)[nH]c1=O (configuration not stated)	-4.1	-6.1	15.9	-0.7	91.0	-0.5	nt
O=C(Nc1ccncc1)c1c(O)c2ccccc2n(Cc2ccccc2)c1=O	nt	2.7	nt	nt	92.0	nt	nt
CC(=O)C1C2c3ccccc3OC1(C)N=c1s/c(=C/c3cn(C)nc3C)c(=O)n12 (configuration not stated)	16.0	10.6	4.9	12.0	95.5	8.1	nt
COC(=O)c1cc2c(cn1)[nH]c1ccccc12	nt	nt	nt	nt	48.1*	nt	nt
O=C(Nc1cccnc1)c1c(O)c2c(n(Cc3ccccc3)c1=O)CCCC2	1.6	-0.1	5.6	-1.3	48.0*	-1.7	69.0
